Results filed as inconclusive are left out. Active and inactive are the calls of the source. Calls come from the whole dose curve; as a rule, active = well fitted curve in the direction sought with a large enough effect; inconclusive = small, poorly fitted or top-dose-only effect, or another doubt; inactive = no such curve, though single readings can be large; an effect the other way counts as inactive or inconclusive.
Assays:
[1] = tested on: CRL-7250; assay: Cytotoxic Profiling of Annotated Libraries Using Quantitative High-Throughput Screening (AID 1296008); conditions: Five cell lines viability, CellTiter-Glo ATP luminescence, 48-72 h; max response: active compounds read low; note: nearly all actives have a fitted effect of over 60% in size; for max response: % is set by controls: 0 for no effect and ±100 for the full control effect
Method in brief: (§1)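 Cytotoxicity was measured as CellTiter-Glo ATP luminescence, read after 10 min at room temperature. Compound treatment of the cells lasted 48 or 72 hr at 37 degrees Celsius in a qHTS format.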

[2] = tested on: HEK293; assay: as above; conditions: Five cell lines viability, CellTiter-Glo ATP luminescence, 48-72 h; max response: active compounds read low
Method in brief: as §1

[3] = tested on: HaCat; assay: as above; conditions: Five cell lines viability, CellTiter-Glo ATP luminescence, 48-72 h; max response: active compounds read low
Method in brief: as §1

[4] = tested on: KB-3-1; assay: as above; conditions: Five cell lines viability, CellTiter-Glo ATP luminescence, 48-72 h; max response: active compounds read low
Method in brief: as §1

[5] = tested on: NIH3T3; assay: as above; conditions: Five cell lines viability, CellTiter-Glo ATP luminescence, 48-72 h; max response: active compounds read low
Method in brief: as §1

[6] = tested on: HACAT; assay: qHTS assay to identify novel small-molecules to repurpose for Merkel cell carcinoma treatment (AID 1296009); conditions: MCC and control cell lines, CellTiter-Glo viability, 72 h; at 44.8 µM (top of the series) unless noted; note: nearly all actives have a fitted effect of over 60% in size
Method in brief: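 Cell viability measured by CellTiter-Glo following 72 hr compound treatment at 37 degree celsius, with NPC and MIPE libraries tested in 8- and 11-point concentration series.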

[7] = tested on: C33A; assay: Primary qHTS to identify gynecologic anti-cancer compounds using libraries of approved drugs and bioactive compounds (AID 1345084); conditions: Gynecologic cancer cell panel viability, ATPlite luminescence, 48 h; series mostly up to 57.5 µM; note: % is set by controls: 0 for no effect and ±100 for the full control effect; nearly all actives have a fitted effect of over 55% in size
Method in brief: (§2)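 Cell viability after 48 h drug treatment, ATPlite luminescence readout; five doses.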

[8] = tested on: CAOV3; assay: as above; conditions: Gynecologic cancer cell panel viability, ATPlite luminescence, 48 h; series mostly up to 57.5 µM
Method in brief: as §2

[9] = tested on: CASKI; assay: as above; conditions: Gynecologic cancer cell panel viability, ATPlite luminescence, 48 h; series mostly up to 57.5 µM
Method in brief: as §2

[10] = tested on: Es-2; assay: as above; conditions: Gynecologic cancer cell panel viability, ATPlite luminescence, 48 h; series mostly up to 57.5 µM
Method in brief: as §2

[11] = tested on: HeLa; assay: as above; conditions: Gynecologic cancer cell panel viability, ATPlite luminescence, 48 h; series mostly up to 57.5 µM
Method in brief: as §2

[12] = tested on: Hek293T; assay: as above; conditions: Gynecologic cancer cell panel viability, ATPlite luminescence, 48 h, control line for the selectivity index; series mostly up to 57.5 µM
Method in brief: as §2

[13] = tested on: JEG-3; assay: as above; conditions: Gynecologic cancer cell panel viability, ATPlite luminescence, 48 h; series mostly up to 57.5 µM
Method in brief: as §2

[14] = tested on: OV90; assay: as above; conditions: Gynecologic cancer cell panel viability, ATPlite luminescence, 48 h; series mostly up to 57.5 µM
Method in brief: as §2

C=C[C@H]1[C@H](O[C@@H]2O[C@H](CO)[C@@H](O)[C@H](O)[C@H]2O)OC=C(C(=O)OC)[C@H]1CCO
inactive: max response [1] -6.38% | max response [2] 2.87% | outcome [3] | max response [4] 5.52% | max response [5] -6.64% | outcome [6] | Potency [7] | Potency [8] | outcome [9] | Potency [10] | Potency [11] | Potency [12] | Potency [13] | Potency [14]

C=C(CCO)C(=O)OCC1OCC(OC(=O)C(=C)CCO[C@@H]2O[C@H](CO)[C@@H](O)[C@H](O)[C@H]2O)C(O)C1O (some centres undefined)
inactive: max response [1] -6.14% | max response [2] 0.294% | outcome [3] | max response [4] 4.34% | max response [5] -5.54% | outcome [6] inactive [at 17.4 µM] | Potency [7] | Potency [8] | outcome [9] | Potency [10] | Potency [11] | Potency [12] | Potency [13] | Potency [14]

COC(=O)C(Cc1ccccc1)NC(=O)c1ccccc1 (centres undefined)
inactive: max response [1] -7.59% | max response [2] -8.19% | outcome [3] | max response [4] 6.61% | max response [5] -1.1% | outcome [6] | Potency [7] | Potency [8] | outcome [9] | Potency [10] | Potency [11] | Potency [12] | Potency [13] | Potency [14]

COc1cc(/C=C/C(=O)O[C@@H]2C[C@](O)(C(=O)O)C[C@@H](O)[C@H]2O)ccc1O
inactive: max response [1] -5.29% | max response [2] -0.759% | outcome [3] | outcome [4] | max response [5] 1.32% | outcome [6] | Potency [7] | Potency [8] | outcome [9] | Potency [10] | Potency [11] | Potency [12] | Potency [13] | Potency [14]

CC1CCC2C(C)(C)[C@H](O)CC[C@]2(C)C12Cc1c(O)cc3c(c1O2)CN(C(CCC(=O)O)C(=O)O)C3=O (some centres undefined)
inactive: max response [1] -1.74% | max response [2] 0.0488% | outcome [3] | outcome [4] | max response [5] 3.99% | outcome [6] inactive [at 17.4 µM] | Potency [7] | Potency [8] | outcome [9] | Potency [10] | Potency [11] | Potency [12] | Potency [13] | Potency [14]

C[C@H]1CCN2C[C@]34C[C@@]5(C(=O)Nc6c5ccc5c6OC=CC(C)(C)O5)C(C)(C)C3C[C@]12C(=O)N4C (some centres undefined)
inactive: outcome [1] | max response [2] -13.2% | outcome [3] | max response [4] -2.39% | max response [5] 3.63% | outcome [6] inactive [at 17.4 µM] | Potency [7] | Potency [8] | outcome [9] | Potency [10] | Potency [11] | Potency [12] | Potency [13] | Potency [14]

C/C(=C\CO)CC/C=C(\C)C(=O)O[C@@H]1O[C@H](CO)[C@@H](O)[C@H](O)[C@H]1O
inactive: max response [1] -4.11% | max response [2] 1.04% | outcome [3] | outcome [4] | max response [5] 1.84% | outcome [6] | Potency [7] | Potency [8] | outcome [9] | Potency [10] | Potency [11] | Potency [12] | Potency [13] | Potency [14]

COC(=O)[C@]1(C)CCC[C@@]2(C)C(=O)CC[C@H]3C(=O)C=C(CC[C@@H]21)C3O (some centres undefined)
inactive: max response [1] -8.93% | max response [2] -5.09% | outcome [3] | max response [4] -0.869% | max response [5] 1.41% | outcome [6] | Potency [7] | Potency [8] | outcome [9] | Potency [10] | Potency [11] | Potency [12] | Potency [13] | Potency [14]

COc1cc(O)cc2c1C(=O)OC(C)C2 (centres undefined)
inactive: max response [1] 4.54% | max response [2] 4.69% | outcome [3] | max response [4] 3.07% | max response [5] -0.229% | outcome [6] | Potency [7] | Potency [8] | outcome [9] | Potency [10] | Potency [11] | Potency [12] | Potency [13] | Potency [14]

OC[C@H]1O[C@@H](OCCc2ccccc2)[C@H](O)[C@@H](O)[C@@H]1O
inactive: max response [1] -3.7% | max response [2] 3.92% | outcome [3] | max response [4] 6.47% | max response [5] 4.48% | outcome [6] | Potency [7] | Potency [8] | outcome [9] | Potency [10] | Potency [11] | Potency [12] | Potency [13] | Potency [14]

CC(=O)OCC1=C[C@@H]2OC(=O)C3=CO[C@@H](O[C@@H]4O[C@H](CO)[C@@H](O)[C@H](O)[C@H]4O)[C@H]1[C@@H]32
inactive: max response [1] 2.42% | max response [2] 4.59% | outcome [3] | outcome [4] | max response [5] 0.706% | outcome [6] inactive [at 17.4 µM] | Potency [7] | Potency [8] | outcome [9] | Potency [10] | Potency [11] | Potency [12] | Potency [13] | Potency [14]

From PubChem BioAssay (NCATS)
